# PubChem BioAssay (NCATS)
# Inconclusive results are not listed. Active and inactive are the calls of the source. Calls come from the whole dose curve; as a rule, active = well fitted inhibition curve with a large enough effect; inconclusive = small, poorly fitted or top-dose-only effect; inactive = flat fitted curve, though single readings scatter. Where a SMILES comes first, the peptide text is derived from it. Bridges are numbered along the chain shown (N, C = ends). [ ]: non-standard residue; d: D form. hArg = N=C(N)NCCCC[C@H](N)C(=O)O; Mpa = O=C(O)CCS
# Test system: not listed separately
# Experiment: Drug repurposing screens with cells derived from glioblastoma tumor samples (AID 1345199); note: nearly all actives have a fitted effect of over 40% in size
# Conditions: GBM patient neurospheres viability, ATP luminescence, 48 h; tumour line A
# Summary of the method: (§1)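 Primary testing used CD133+ neurospheres from four GBM patients, seven concentrations, 48 h exposure and ATP-based viability; confirmation added three slower-growing patient lines.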
# % is set by controls: 0 for no effect and ±100 for the full control effect; potency is the fitted concentration of half-maximal effect.
row,SMILES,Potency
1,CCN(CC)CC1CCCCN1CC(=O)N1c2ccccc2C(=O)Nc2cccnc21 (configuration not stated),20 µM (active)
2,O=C(/C=C/c1ccc(O)c(O)c1)O[C@@H]1C[C@@](OC(=O)/C=C/c2ccc(O)c(O)c2)(C(=O)O)C[C@@H](O)[C@@H]1O,28.2 µM (active)
3,CN1CCCN=C1COC(=O)C(O)(c1ccccc1)C1CCCCC1 (configuration not stated),11.2 µM (active)
4,CCCCCCCCCCC(CO)CCCCCCCC (configuration not stated),25.1 µM (active)

# Test system: astro (control astrocytes)
# Experiment: as above
# Conditions: viability, ATP luminescence, 48 h; series mostly up to 45.9 µM; activity, negative = cell killing: at the top concentration
# Summary of the method: as §1
row,SMILES,"activity, negative = cell killing"
1,CN1C[C@@H]2C[C@H]1CN2c1cc2c(cc1F)c(=O)c(C(=O)O)cn2C1CC1,-5.27% (inactive)
2,CCOc1ccc(C(=O)OCCN(CC)CC)cc1,-20.9% (inactive)
3,CCOc1cc(NC(C)=O)ccc1C(=O)OC,0.36% (inactive)
4,COc1nccnc1NS(=O)(=O)c1ccc(N)cc1,-12.6% (inactive)
5,CCCCCC(C)N (configuration not stated),-12.1% (inactive)
6,CCCNC(C)C(=O)Nc1c(C)csc1C(=O)OC (configuration not stated),-11.1% [at 21.2 µM] (inactive)
7,CC(=O)N(CC(O)CN(C(C)=O)c1c(I)c(C(=O)NCC(O)CO)c(I)c(C(=O)NCC(O)CO)c1I)c1c(I)c(C(=O)NCC(O)CO)c(I)c(C(=O)NCC(O)CO)c1I (configuration not stated),-7.78% [at 21.2 µM] (inactive)
8,CN/C(=C\[N+](=O)[O-])NCCSCc1csc(CN(C)C)n1,-12.8% [at 21.2 µM] (inactive)
9,CCc1nnc(NS(=O)(=O)c2ccc(N)cc2)s1,-16.9% (inactive)
10,O=C(NCC(O)CO)c1c(I)c(C(=O)NCC(O)CO)c(I)c(N(CCO)C(=O)CO)c1I (configuration not stated),-3.8% [at 21.2 µM] (inactive)
11,O=C(O)c1ccc(OCCCOc2ccc(C(=O)O)cc2)cc1,-12.4% (inactive)
12,O=C(Cn1ccnc1[N+](=O)[O-])NCCO,-6.57% (inactive)
13,COCC(=O)Nc1c(I)c(C(=O)NCC(O)CO)c(I)c(C(=O)N(C)CC(O)CO)c1I (configuration not stated),-11.2% [at 21.2 µM] (inactive)
14,NC(=O)[C@@H]1CSSCCC(=O)N[C@@H](CCCCN=C(N)N)C(=O)NCC(=O)N[C@@H](CC(=O)O)C(=O)N[C@@H](Cc2c[nH]c3ccccc23)C(=O)N2CCC[C@H]2C(=O)N1 ([Mpa][hArg]GDWPC-NH2; disulfide 1-7),0.882% (inactive)
15,O=c1[nH]c(=O)c2ccccc2o1,-13.1% (inactive)
16,NNC(=O)CP(=O)(c1ccccc1)c1ccccc1,-11.7% (inactive)
17,COc1ccccc1Oc1c(NS(=O)(=O)c2ccc(C(C)(C)C)cc2)nc(-c2ncccn2)nc1OCCO,-19% (inactive)
18,CCN(CC)CC1CCCCN1CC(=O)N1c2ccccc2C(=O)Nc2cccnc21 (configuration not stated),-28.6% (inactive)
19,O=C(/C=C/c1ccc(O)c(O)c1)O[C@@H]1C[C@@](OC(=O)/C=C/c2ccc(O)c(O)c2)(C(=O)O)C[C@@H](O)[C@@H]1O,-8.42% (inactive)

row,SMILES,"activity, negative = cell killing"
1,CC(C)(C)C(=O)OCOC(=O)[C@@H]1N2C(=O)[C@@H](NC(=O)[C@H](N)c3ccccc3)[C@H]2SC1(C)C,-3.19% [at 21.2 µM] (inactive)
2,CCCNC(C)(C)COC(=O)c1ccccc1,-1.57% (inactive)
3,CNc1c2c(nn1C)CCCC2,4.71% (inactive)
4,COc1ccccc1OC(=O)Oc1ccccc1OC,-5.75% (inactive)
5,CC(=O)N(CC(O)CO)c1c(I)c(C(=O)NCC(O)CO)c(I)c(C(=O)NCC(O)CO)c1I (configuration not stated),-4.82% (inactive)
6,CC(N)CCCC(C)(C)O (configuration not stated),-14.2% (inactive)
7,Cc1[nH]c(C)c(Cl)c(=O)c1Cl,-6.37% (inactive)
8,CCN(CC)CCOC(=O)C(c1ccccc1)c1ccccc1,-12.1% (inactive)
9,CN1CCCN=C1COC(=O)C(O)(c1ccccc1)C1CCCCC1 (configuration not stated),-20.6% (inactive)
10,CCOC(=O)c1cccnc1,-9.45% (inactive)
11,C[N+]1(C)CCCC(OC(=O)C(O)(c2ccccc2)c2ccccc2)C1 (configuration not stated),-11.7% [at 21.2 µM] (inactive)
12,CCCCCCCCCCC(CO)CCCCCCCC (configuration not stated),-20.3% (inactive)
13,O=C(O)/C=C/c1ccc(Cn2ccnc2)cc1,-13.9% [at 21.2 µM] (inactive)
14,CCN(CC)S(=O)(=O)c1ccc(C(=O)O)cc1,-4.26% (inactive)
15,C/C=C/C(=O)N(CC)c1ccccc1C,-13.4% [at 21.2 µM] (inactive)
16,O=C(NCCCN1CCOCC1)c1ccc(Cl)cc1,-13.7% (inactive)
17,CC1(C)S[C@@H]2[C@H](N=CN3CCCCCC3)C(=O)N2[C@H]1C(=O)O,-12.4% (inactive)
18,O=C(O)c1ccc[n+]([O-])c1,-2.31% (inactive)
19,NC(=O)CC[C@@H](N)C(=O)O,-4.06% (inactive)
